This passage reports INHIBITION results from ChEMBL document CHEMBL4513216, “Probing the Open Global Health Chemical Diversity Library for Multistage-Active Starting Points for Next-Generation Antimalarials” (ACS Infect Dis, 2020).

The campaign covered roughly 69,000 compounds. About 8,600 (12%) showed an effect of 50% or more. The sample as a whole holds a higher share of strong results than the screen did.

This assay concerns Plasmodium berghei. Briefly: Screen against P. berghei liver stage (PbLuc), transformed with Luciferase, at 10uM. To be noted: tested at 10 uM. The format is functional, HepG2.
For `CNC(=O)C1(CCCc2cnccn2)CCN1CCc1ccccc1` (configuration not stated), the INHIBITION is reported as 23.8%.
On to `CN(C)CCOCc1nnc2n1CCN(Cc1cccs1)CC2`, for which the INHIBITION is recorded as -35%.
With `CC(=O)N1CCN(C(=O)c2ccc(Sc3ccccn3)cc2)CC1` the figure was 14.4%; with `c1cc(N2CCC3(COCc4cnc(NCC5CC5)nc43)C2)ncn1` (configuration not stated), 31.7%; with `CCc1nn2c(=N)c(C#N)n[nH]c2c1-c1ccc(OC)cc1`, 22.9%.
For the compound `CC(=O)N1CCC(c2nccnc2-c2ccc(F)c(F)c2)CC1`, the INHIBITION is on record as 26.8%.
The figure for `NS(=O)(=O)CC1CCCN(C(=O)CCCC2CCCC2)C1` (configuration not stated) is 43.8%; for `c1ccc2nc(N3CCCCC3)c(NCc3nnc4n3CCC4)nc2c1` it is 0.897%.
With `c1cnn(C[C@@H]2C[C@@H]3CN(CC4CC4)CC[C@@H]3N2c2nccs2)c1` the figure was 79.2%; with `CN(C)c1cc(CNC(=O)Nc2nncs2)ccn1`, -2.19%.
With `COCCOC(=O)N1CCN2C[C@@H](CO)[C@H](c3ccccc3)[C@H]2C1` the figure was -8.8%; with `Cc1noc(C)c1CN1C[C@@H]2COC[C@H](C(=O)N3CCCO3)[C@@H]2C1`, 62.5%.
Consider `O=C(CCn1nc(C(F)(F)F)c(Br)c1C1CC1)NN1CCOCC1`, for which the INHIBITION is -25.5%.
On to `COc1ccccc1OCC(=O)NS(=O)(=O)c1ccc(Cl)cc1F`, for which the INHIBITION was 29.5%.
The figure for `NC(=O)c1ccc(N2CCN(CCCc3cn[nH]c3)CC2)cc1` is -62.8%; for `Cc1cc(CN2CCCC2c2c(C)nn(C)c2Cl)on1` (configuration not stated) it is 47%; for `NC(=O)N1Cc2nccn2CC(Cn2ncccc2=O)C1` (configuration not stated) it is 61.9%.
With `Cc1ncc(C(=O)NC2CCN(CCOc3ccc(Br)cc3)CC2)s1` the figure was 88.6%.
With `Cc1cc(Nc2nc(C)cc(C)n2)cc(C2CCCN2)n1` (configuration not stated) the figure was 49.2%; with `COCCNC(=O)NC1(c2nc(C)no2)CCCCC1`, 19.2%; with `CCC(=O)N1CCC(NCc2cc(C(F)(F)F)ccc2Cl)C1` (configuration not stated), 42.6%.
As for `CN1CCCc2cc(-c3cncn3CC(=O)NC(C)(C)C)ccc21`, the INHIBITION is 18.3%.
As to `CC(=O)N(Cc1ncc(C(C)C)o1)C1CCN(Cc2cc(C)on2)C1` (configuration not stated), the INHIBITION is on record as 2.7%.
For `CN1CCN(CC2CC2)C(=O)C12CCN(C(=O)CC(F)(F)F)CC2`, the INHIBITION was -14.2%.
With `Cn1ccnc1CN1CC[C@@H](NS(C)(=O)=O)[C@@H]1Cc1ccccc1` the figure was 45.1%.
Regarding `c1ccc(CN2CCc3ncnc(N4CCCC4)c3CC2)nc1`, the INHIBITION was 46.7%.
`CCOC1COC2(CCN(Cc3cccc(C)n3)CC2)C1` (configuration not stated): the INHIBITION was determined as 25.6%.
As for `Cn1c(=O)[nH]c(=O)n2c(CC(=O)Nc3ccccc3)cnc12`, the INHIBITION is 32.5%.
In the case of `COC(=O)c1ccc(-c2ccc(/C=C3\C(=O)NC(=N)N3C)o2)cc1`, the INHIBITION amounted to 34.2%.
The figure for `COc1ccc(-c2cc(C3(O)CCN(C)CC3)on2)cc1` is 19.3%; for `COCCNC(=O)Nc1cc2c(cc1SC)OCCO2` it is 69.1%; for `CCCc1nnc(NCCn2nc(C)c(Cl)c2C)o1` it is 13.7%.
Turning to `NC(=O)C(NC(=O)COC1CCCCC1)c1ccccc1` (configuration not stated), the INHIBITION was 22.5%.
The figure for `O=C(CO)N1CCC(c2cncc(-c3cccc(Cl)c3)n2)CC1` is 46.6%; for `N#Cc1cccnc1N1CCCN(C(=O)CCn2cccn2)CC1` it is 29.2%.
With `Cc1cc(C(=O)N2CCN[C@H](C)C2)c2ccc(F)cc2n1` the figure was 12.2%; with `CN1CCN(C(=O)c2cn(-c3ccc(C(F)(F)F)cn3)nn2)CC1`, 59.1%; with `O=S(=O)(NC[C@]12COC[C@H]1CN(c1ncc(F)cn1)C2)C1CC1`, -15.6%.
For `CN(C)CCNc1ccc(-c2nc(COc3ccccc3)no2)cn1`, the INHIBITION is 56.5%.
Turning to `CC(C)N(Cc1ccccc1)C(=O)NCCNC(=O)c1cccnc1`, the INHIBITION was -17.8%.
The figure for `Cc1nc(C(=O)N[C@H]2COC[C@@H]2N2CCCCC2)cs1` is 11.3%; for `N#Cc1ccc(CN2CCN(c3cncc(Cl)n3)CC2=O)cc1` it is -5.33%; for `COCCN(Cc1cnn(C)c1)C(=O)C1CCC(=O)N(C2CCCC2)C1` (configuration not stated) it is 20.3%.
In the case of `Cc1cc2[nH]cc(C(=O)N3CCCCC3c3ccc(F)cc3)c(=O)n2n1` (configuration not stated), the INHIBITION is 17.8%.
With `Cc1nc(C)n(CC2CCCN2CCC(=O)NC2CCCC2)n1` (configuration not stated) the figure was -38.7%; with `CC(=O)c1cccc(NC(=O)CCn2nc(-c3cccs3)oc2=O)c1`, 29.2%; with `O=C(c1ccnc(C2CCNCC2)c1)N1CCCOCC1`, 42.6%.
Consider `CCCc1n[nH]c(C2CN(C(=O)Cn3ccccc3=O)CCO2)n1` (configuration not stated), for which the INHIBITION is 48.4%.
With `CC(C)Sc1ncccc1C(=O)NCc1ccoc1` the figure was 42.9%; with `CCOc1ccc(Cl)c(C(=O)N2CCN(c3ncccn3)CC2)n1`, 1.78%.
For the compound `O=C(CNc1ccc(OC2CCOC2)cc1)NCc1ccco1` (configuration not stated), the INHIBITION came to -12.1%.
The figure for `COCCC(=O)N1CCc2c(CNc3ncccn3)cncc2C1` is 53.4%.
With `CC(=O)N1CCC(NC(=O)NCc2ncc(-c3ccccc3)o2)CC1` the figure was 47.1%; with `CN(C)c1ncc(-c2ccc(F)cc2)c(C2CNCCO2)n1` (configuration not stated), 15.1%; with `Cc1[nH]ncc1CCCNC(=O)Nc1ccc(C#N)cc1`, -70.3%.
On to `CN(Cc1nnc2n1CCC2)S(=O)(=O)c1ccc(Br)cc1Cl`, for which the INHIBITION worked out at 52.6%.
Regarding `Cc1ccc(S(=O)(=O)NC(=O)CCOCC(C)C)s1`, the INHIBITION stood at 55.9%.
On to `CN(C)CCNCCC(Cc1ccccc1)C1CCOC(C)(C)C1` (configuration not stated), for which the INHIBITION is reported as 23.1%.
Take `Cc1nn(C)cc1-c1cncn1CCc1ccc2c(c1)OCCO2`: the INHIBITION amounted to 27.6%.
Turning to `CN(CC(=O)Nc1ccc(Br)cn1)C(=O)C(C)(C)C`, the INHIBITION was -17.6%.
The figure for `Cc1nn(Cc2ccc(F)cc2)c2[nH]nc(N)c12` is 78.2%; for `O=C1NCC2(CCCN(C(=O)c3ccc4c(c3)OCCO4)CC2)O1` (configuration not stated) it is 42.6%; for `COc1cccc(Cl)c1C(C(=O)O)N(C)Cc1c(C)n[nH]c1C` (configuration not stated) it is 57.6%.
With `NC(=O)c1cnn2c1NCC(CNCCOc1ccccc1)C2` (configuration not stated) the figure was -18.43%.
For `CN(CCNC(=O)N1CCCC1)C(=O)OC(C)(C)C`, the INHIBITION was -30.5%.
Turning to `O=C1OCCCN1Cc1nc(-c2ccncc2)no1`, the INHIBITION was found to be 36.5%.
Consider `CCc1ccc(S(=O)(=O)NCCC(O)c2ccoc2)s1` (configuration not stated), for which the INHIBITION worked out at 15.4%.
